Data on seven sequences can be found in publication PMC7862700, “An all-to-all approach to the identification of sequence-specific readers for epigenetic DNA modifications on cytosine”.

Common to all, as to assay: DAPPL (digital affinity profiling via proximity ligation, sequencing); 10 mM Tris-HCl pH 7.5, 50 mM NaCl, 1 mM DTT, 4% glycerol, room temperature, 30 min; GST-TFs on glutathione beads, 16-mer random dsDNA library, 0.1% formaldehyde crosslink after washing; high values mean tight binding
What all share (details): protein: recombinant; tags: N-terminal GST; dsDNA, one strand shown

The target in one assay is T1, FLI1 (Homo sapiens, UniProt Q01543 1-452).
T1 sequence: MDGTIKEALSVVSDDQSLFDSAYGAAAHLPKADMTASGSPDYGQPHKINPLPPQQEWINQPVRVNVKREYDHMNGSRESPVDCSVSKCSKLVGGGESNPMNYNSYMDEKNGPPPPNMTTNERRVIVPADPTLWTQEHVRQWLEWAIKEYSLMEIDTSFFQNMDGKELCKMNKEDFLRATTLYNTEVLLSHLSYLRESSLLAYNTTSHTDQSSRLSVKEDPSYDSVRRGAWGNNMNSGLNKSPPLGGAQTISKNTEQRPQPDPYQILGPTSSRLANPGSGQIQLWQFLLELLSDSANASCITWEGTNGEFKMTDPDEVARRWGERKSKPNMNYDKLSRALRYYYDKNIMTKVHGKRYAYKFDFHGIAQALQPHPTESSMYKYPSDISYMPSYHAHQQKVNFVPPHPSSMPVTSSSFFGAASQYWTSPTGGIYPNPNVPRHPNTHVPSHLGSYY
A digest of the protocol: (§1)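 A tag-only sample was pooled with DNA-barcoded human transcription factors that had been expressed in yeast as GST fusions and captured on glutathione beads. The pools were incubated for 30 min at room temperature with 200 nmole of a random double-stranded 16-mer DNA library in Tris/NaCl/DTT/glycerol buffer, then washed, crosslinked with 0.1% formaldehyde, proximity-ligated (BsaI/T4 ligase, 1 h, 37 °C), PCR-amplified and sequenced on an Illumina NextSeq500. Binding signal is each hexamer's read frequency for a factor divided by its frequency for the tag-only sample.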

In another assay the target is T2, ELK1 (Homo sapiens, UniProt P19419 1-428).
T2 sequence: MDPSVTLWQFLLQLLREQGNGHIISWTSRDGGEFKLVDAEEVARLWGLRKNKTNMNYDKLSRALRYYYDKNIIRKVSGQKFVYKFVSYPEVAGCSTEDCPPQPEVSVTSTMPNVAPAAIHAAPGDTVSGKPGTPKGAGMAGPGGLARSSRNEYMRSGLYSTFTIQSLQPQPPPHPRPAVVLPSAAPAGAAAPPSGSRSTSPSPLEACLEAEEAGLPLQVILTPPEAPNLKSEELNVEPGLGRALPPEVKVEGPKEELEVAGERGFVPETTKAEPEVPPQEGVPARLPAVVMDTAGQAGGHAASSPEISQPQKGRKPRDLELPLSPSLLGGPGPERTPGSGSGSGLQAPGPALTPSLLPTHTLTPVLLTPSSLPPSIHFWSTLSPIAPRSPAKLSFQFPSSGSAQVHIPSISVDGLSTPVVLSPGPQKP
A digest of the protocol:
as §1

For the next assay, the target named is T3, GABPA (Homo sapiens, UniProt Q06546 1-454).
T3 sequence: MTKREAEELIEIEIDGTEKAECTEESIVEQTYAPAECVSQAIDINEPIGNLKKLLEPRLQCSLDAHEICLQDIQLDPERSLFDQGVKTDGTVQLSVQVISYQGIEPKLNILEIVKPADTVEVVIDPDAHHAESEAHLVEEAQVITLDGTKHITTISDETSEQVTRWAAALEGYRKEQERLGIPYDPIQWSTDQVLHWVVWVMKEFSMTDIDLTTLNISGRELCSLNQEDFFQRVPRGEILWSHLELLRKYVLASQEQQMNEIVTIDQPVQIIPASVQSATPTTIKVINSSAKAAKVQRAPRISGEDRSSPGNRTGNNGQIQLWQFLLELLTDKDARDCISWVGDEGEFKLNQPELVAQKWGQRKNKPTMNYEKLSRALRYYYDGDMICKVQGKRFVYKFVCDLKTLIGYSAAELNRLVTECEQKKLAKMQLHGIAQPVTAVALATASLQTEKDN
A digest of the protocol: as §1

The next assay has as its target T4, ERG (Homo sapiens, UniProt P11308 1-479).
T4 sequence: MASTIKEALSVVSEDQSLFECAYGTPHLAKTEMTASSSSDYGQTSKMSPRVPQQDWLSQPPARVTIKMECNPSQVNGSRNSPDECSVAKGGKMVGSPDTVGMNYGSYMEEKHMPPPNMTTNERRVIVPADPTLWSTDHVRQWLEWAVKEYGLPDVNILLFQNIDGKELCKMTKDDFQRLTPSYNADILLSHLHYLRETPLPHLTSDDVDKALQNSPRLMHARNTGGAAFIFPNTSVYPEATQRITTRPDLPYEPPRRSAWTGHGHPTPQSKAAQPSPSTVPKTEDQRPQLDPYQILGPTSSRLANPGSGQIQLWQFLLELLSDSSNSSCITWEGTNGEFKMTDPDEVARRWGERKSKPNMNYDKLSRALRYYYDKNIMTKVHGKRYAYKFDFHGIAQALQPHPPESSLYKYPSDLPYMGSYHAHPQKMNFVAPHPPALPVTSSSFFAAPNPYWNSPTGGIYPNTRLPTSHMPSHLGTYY
A digest of the protocol:
as §1

The target in a further assay is ELF1 (Homo sapiens, UniProt P32519 1-619). A digest of the protocol:
as §1

The target in the next assay is T5, EHF (Homo sapiens, UniProt Q9NZC4 1-300).
T5 sequence: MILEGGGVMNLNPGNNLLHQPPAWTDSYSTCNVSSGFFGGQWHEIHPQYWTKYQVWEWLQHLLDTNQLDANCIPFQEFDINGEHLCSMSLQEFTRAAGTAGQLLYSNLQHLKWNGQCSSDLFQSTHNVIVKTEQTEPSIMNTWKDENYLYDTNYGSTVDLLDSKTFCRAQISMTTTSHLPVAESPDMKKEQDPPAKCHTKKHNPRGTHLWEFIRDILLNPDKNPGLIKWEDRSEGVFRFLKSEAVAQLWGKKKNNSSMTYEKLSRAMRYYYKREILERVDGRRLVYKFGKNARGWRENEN
The gist of the method:
as §1

Another assay deals with SPI1 (Homo sapiens, UniProt P17947 1-270). A digest of the protocol: as §1
The next assay concerns the target SPIB (Homo sapiens, UniProt Q01892 1-262). The gist of the method: as §1
The next assay has as its target T6, ELK3 (Homo sapiens, UniProt P41970 1-407).
T6 sequence: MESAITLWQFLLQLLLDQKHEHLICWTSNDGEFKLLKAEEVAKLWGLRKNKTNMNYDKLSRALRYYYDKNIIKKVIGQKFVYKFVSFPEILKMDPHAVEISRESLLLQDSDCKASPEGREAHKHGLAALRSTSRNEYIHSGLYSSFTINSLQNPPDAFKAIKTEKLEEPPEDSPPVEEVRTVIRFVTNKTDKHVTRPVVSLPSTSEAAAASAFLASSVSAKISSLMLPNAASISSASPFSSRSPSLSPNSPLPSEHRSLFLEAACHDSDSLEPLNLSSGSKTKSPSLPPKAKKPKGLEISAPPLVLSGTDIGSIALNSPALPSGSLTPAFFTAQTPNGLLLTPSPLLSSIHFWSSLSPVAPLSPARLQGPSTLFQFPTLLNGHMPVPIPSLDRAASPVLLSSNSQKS
A digest of the protocol: as §1

Chain of ELF1 (P32519 whole entry): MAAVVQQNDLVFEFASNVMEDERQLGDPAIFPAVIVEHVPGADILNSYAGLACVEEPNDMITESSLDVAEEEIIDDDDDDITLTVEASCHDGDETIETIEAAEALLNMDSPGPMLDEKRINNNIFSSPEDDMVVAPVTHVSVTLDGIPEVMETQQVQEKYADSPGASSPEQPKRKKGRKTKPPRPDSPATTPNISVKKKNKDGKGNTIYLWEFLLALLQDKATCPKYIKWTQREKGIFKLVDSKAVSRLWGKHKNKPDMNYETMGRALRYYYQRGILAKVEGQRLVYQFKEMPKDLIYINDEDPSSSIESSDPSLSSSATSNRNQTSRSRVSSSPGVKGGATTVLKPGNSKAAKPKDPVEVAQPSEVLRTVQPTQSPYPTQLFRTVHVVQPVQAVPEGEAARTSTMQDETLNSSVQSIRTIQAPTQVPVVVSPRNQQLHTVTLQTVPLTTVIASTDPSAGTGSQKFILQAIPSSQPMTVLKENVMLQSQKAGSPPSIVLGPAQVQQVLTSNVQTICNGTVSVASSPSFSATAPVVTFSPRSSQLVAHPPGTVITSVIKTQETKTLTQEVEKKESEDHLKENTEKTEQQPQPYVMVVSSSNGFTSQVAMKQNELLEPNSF
Chain of SPIB (Q01892 whole entry): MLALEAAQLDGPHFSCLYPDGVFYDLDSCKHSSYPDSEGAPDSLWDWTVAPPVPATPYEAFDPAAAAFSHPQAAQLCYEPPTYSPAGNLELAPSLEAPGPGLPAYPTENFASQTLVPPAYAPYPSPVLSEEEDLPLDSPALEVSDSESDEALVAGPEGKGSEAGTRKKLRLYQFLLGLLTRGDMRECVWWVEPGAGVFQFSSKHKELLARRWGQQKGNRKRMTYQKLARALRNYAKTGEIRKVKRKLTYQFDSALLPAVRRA

Take CCAAAC: the binding signal with FLI1 was 1.02 fold enrichment (6-mer frequency, TF over GST control); with ELK1, 1.13 fold enrichment (6-mer frequency, TF over GST control); with GABPA, 1.15 fold enrichment (6-mer frequency, TF over GST control); with ERG it was 1.11 fold enrichment (6-mer frequency, TF over GST control); in the assay with ELF1 it was 1.16 fold enrichment (6-mer frequency, TF over GST control); with EHF it was 1.07 fold enrichment (6-mer frequency, TF over GST control). The binding signal is 1.06 fold enrichment (6-mer frequency, TF over GST control) in the assay with SPI1; 1.06 fold enrichment (6-mer frequency, TF over GST control) with SPIB; 1.15 fold enrichment (6-mer frequency, TF over GST control) with ELK3.

For the sequence ATGCCC, the binding signal is 1.38 fold enrichment (6-mer frequency, TF over GST control) with FLI1; 1.38 fold enrichment (6-mer frequency, TF over GST control) with ELK1; 1.33 fold enrichment (6-mer frequency, TF over GST control) in the assay with GABPA; 1.28 fold enrichment (6-mer frequency, TF over GST control) in the assay with ERG; 1.32 fold enrichment (6-mer frequency, TF over GST control) with ELF1; 1.26 fold enrichment (6-mer frequency, TF over GST control) in the assay with EHF. The binding signal in the assay with SPI1 is 1.2 fold enrichment (6-mer frequency, TF over GST control); with SPIB, 1.23 fold enrichment (6-mer frequency, TF over GST control); with ELK3, 1.2 fold enrichment (6-mer frequency, TF over GST control).

GATAAT: the binding signal was 1.04 fold enrichment (6-mer frequency, TF over GST control) with FLI1; 1.05 fold enrichment (6-mer frequency, TF over GST control) with ELK1; 1.13 fold enrichment (6-mer frequency, TF over GST control) in the assay with GABPA; 1.03 fold enrichment (6-mer frequency, TF over GST control) with ERG; 1.02 fold enrichment (6-mer frequency, TF over GST control) in the assay with ELF1; 1.09 fold enrichment (6-mer frequency, TF over GST control) with EHF. Besides, the binding signal is 1.09 fold enrichment (6-mer frequency, TF over GST control) with SPI1; 1.12 fold enrichment (6-mer frequency, TF over GST control) with SPIB; 1.12 fold enrichment (6-mer frequency, TF over GST control) with ELK3.

For the sequence CCTAAC, the binding signal is 1.56 fold enrichment (6-mer frequency, TF over GST control) with FLI1; 1.43 fold enrichment (6-mer frequency, TF over GST control) with ELK1; 1.37 fold enrichment (6-mer frequency, TF over GST control) with GABPA; 1.42 fold enrichment (6-mer frequency, TF over GST control) with ERG; 1.44 fold enrichment (6-mer frequency, TF over GST control) with ELF1; 1.31 fold enrichment (6-mer frequency, TF over GST control) with EHF. For the same sequence, the binding signal in the assay with SPI1 is 1.48 fold enrichment (6-mer frequency, TF over GST control); with SPIB, 1.4 fold enrichment (6-mer frequency, TF over GST control); with ELK3 it was 1.42 fold enrichment (6-mer frequency, TF over GST control).

On to TATCCC, for which the binding signal with FLI1 was 1.63 fold enrichment (6-mer frequency, TF over GST control); with ELK1, 1.65 fold enrichment (6-mer frequency, TF over GST control); with GABPA, 1.53 fold enrichment (6-mer frequency, TF over GST control); in the assay with ERG it was 1.58 fold enrichment (6-mer frequency, TF over GST control); with ELF1, 1.57 fold enrichment (6-mer frequency, TF over GST control); with EHF it was 1.52 fold enrichment (6-mer frequency, TF over GST control). Also, the binding signal with SPI1 is 1.36 fold enrichment (6-mer frequency, TF over GST control); with SPIB, 1.54 fold enrichment (6-mer frequency, TF over GST control); with ELK3 it was 1.56 fold enrichment (6-mer frequency, TF over GST control).

With TCCCTT, the binding signal with FLI1 is 1.63 fold enrichment (6-mer frequency, TF over GST control); in the assay with ELK1, 1.56 fold enrichment (6-mer frequency, TF over GST control); with GABPA, 1.47 fold enrichment (6-mer frequency, TF over GST control); with ERG it was 1.67 fold enrichment (6-mer frequency, TF over GST control); with ELF1 it was 1.62 fold enrichment (6-mer frequency, TF over GST control); with EHF it was 1.5 fold enrichment (6-mer frequency, TF over GST control). The binding signal is 1.69 fold enrichment (6-mer frequency, TF over GST control) in the assay with SPI1; 1.61 fold enrichment (6-mer frequency, TF over GST control) with SPIB; 1.37 fold enrichment (6-mer frequency, TF over GST control) with ELK3.

With TTTGGG, the binding signal is 1.27 fold enrichment (6-mer frequency, TF over GST control) with FLI1; 1.34 fold enrichment (6-mer frequency, TF over GST control) with ELK1; 1.37 fold enrichment (6-mer frequency, TF over GST control) with GABPA; 1.25 fold enrichment (6-mer frequency, TF over GST control) with ERG; 1.25 fold enrichment (6-mer frequency, TF over GST control) in the assay with ELF1; 1.28 fold enrichment (6-mer frequency, TF over GST control) with EHF. Also, the binding signal in the assay with SPI1 was 1.4 fold enrichment (6-mer frequency, TF over GST control); with SPIB, 1.18 fold enrichment (6-mer frequency, TF over GST control); with ELK3, 1.29 fold enrichment (6-mer frequency, TF over GST control).
